Test results from publication PMC4336329 (PLoS ONE, 2015).
The campaign covered roughly 310,000 compounds. About 2,200 (0.71%) showed an effect of 50% or more. Effects have a minus sign here. Many of the other results were omitted from the sample, so strong results are more common in it than they were.

target: human ether-à-go-go-related gene (hERG) potassium channel (human, UniProt Q12809); assay: primary screen, population patch clamp on CHO cells stably expressing hERG; higher = less effect of the substance
Sequence (Q12809 whole entry, looked up): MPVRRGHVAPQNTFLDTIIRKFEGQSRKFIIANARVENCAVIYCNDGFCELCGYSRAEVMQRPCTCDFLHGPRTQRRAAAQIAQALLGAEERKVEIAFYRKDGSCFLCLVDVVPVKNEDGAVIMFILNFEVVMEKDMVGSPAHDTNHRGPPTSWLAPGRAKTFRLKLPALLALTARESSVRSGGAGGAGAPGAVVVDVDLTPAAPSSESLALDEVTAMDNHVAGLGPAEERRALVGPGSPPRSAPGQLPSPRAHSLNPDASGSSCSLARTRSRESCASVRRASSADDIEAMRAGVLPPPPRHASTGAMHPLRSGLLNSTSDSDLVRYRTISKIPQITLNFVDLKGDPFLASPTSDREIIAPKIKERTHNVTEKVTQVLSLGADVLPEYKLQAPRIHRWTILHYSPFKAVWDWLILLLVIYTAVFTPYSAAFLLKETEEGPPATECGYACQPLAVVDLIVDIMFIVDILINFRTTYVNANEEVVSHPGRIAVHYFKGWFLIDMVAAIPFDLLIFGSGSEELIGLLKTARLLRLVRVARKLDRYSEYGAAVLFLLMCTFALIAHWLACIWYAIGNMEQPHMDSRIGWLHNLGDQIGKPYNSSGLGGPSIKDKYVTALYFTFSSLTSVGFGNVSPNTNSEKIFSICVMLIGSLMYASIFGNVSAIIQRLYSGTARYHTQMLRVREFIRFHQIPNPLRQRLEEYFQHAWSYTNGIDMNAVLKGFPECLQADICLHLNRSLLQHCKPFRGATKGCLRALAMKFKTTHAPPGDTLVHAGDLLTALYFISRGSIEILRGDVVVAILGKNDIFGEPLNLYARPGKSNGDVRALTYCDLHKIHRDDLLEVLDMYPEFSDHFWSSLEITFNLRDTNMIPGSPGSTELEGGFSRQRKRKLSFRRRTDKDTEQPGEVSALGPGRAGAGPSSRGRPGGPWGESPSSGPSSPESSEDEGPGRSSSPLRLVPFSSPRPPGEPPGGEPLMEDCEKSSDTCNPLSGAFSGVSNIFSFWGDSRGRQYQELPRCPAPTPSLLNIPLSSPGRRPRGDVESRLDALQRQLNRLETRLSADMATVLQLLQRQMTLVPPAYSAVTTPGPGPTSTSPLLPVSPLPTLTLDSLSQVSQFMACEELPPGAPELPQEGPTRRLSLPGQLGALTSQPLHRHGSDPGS

SMILES | hERG current change (%, negative = inhibition) at 1uM
Cc1cc(C)c[n+](CC(=O)c2ccccc2)c1.[Br-] | 20.1%
O=C(CCC(=O)OCc1cccc([N+](=O)[O-])c1)Nc1ccccc1Cl | 2.86%
C=CCn1c(SCC(=O)N2CCCCC2)nc(O)cc1=O | 4.63%
COc1ccc(CN2CCC(n3nccc3NC(=O)CCCc3ccccc3)CC2)cc1C | -67.3%
Cc1ccc(C(=O)N2CCN(c3ccccc3)CC2)cc1NC(=O)c1ccco1 | 1.43%
Cc1ccc(C(=O)N/C(=C\c2ccc(-c3ccccc3[N+](=O)[O-])o2)C(=O)NCCCN(C)C)cc1 | -14.9%
Cc1ccc(Cn2c(=N)c(C(=O)NCC3CCCO3)cc3c(=O)n4cccc(C)c4nc32)cc1 (stereo not drawn) | -85.9%
CCN(CC)S(=O)(=O)c1ccc(C)c(NC(=O)CN2CCN(C)CC2)c1.O=C(O)C(=O)O | 6%
O=C1Nc2ccccc2N=C(c2ccccc2)C1N1CCOCC1 (stereo not drawn) | 18.1%
Cc1sc2nc(NCCO)[nH]c(=O)c2c1C | 14.6%
CCN(CC)CC(=O)N1CCCC(C(=O)c2ccccc2OC)C1 (stereo not drawn) | 6.77%
N#C/C(=C/c1ccc(N2CCCCCC2)o1)c1ccc(F)cc1 | 16.2%
CN(C)C(=S)Nc1ccc(Br)cc1Cl | 7.39%
Cc1cccc(NC(=O)c2c(C)nc3ccccn23)c1 | 3.98%
O=C(CC1C(=O)NCCN1Cc1ccc(Cl)c(F)c1)NC1CCC1 (stereo not drawn) | 14%
COc1ccc(OCCSc2nc(N)cc(N)n2)cc1 | -5.65%
COc1ccc(CNCC(O)(c2ccccc2)c2ccc(F)cc2)cc1 (stereo not drawn) | -45.9%
O=S(=O)(Nc1ccc(-c2ccc3nncn3n2)cc1)c1cccc(F)c1 | 14.1%
COc1cc(NC(=O)C/C(C)=N/NC(=O)C(=O)NC2CCCCC2)c(OC)cc1Cl | -66.8%
Cc1ccc(Nc2nc(N)c([N+](=O)[O-])c(NCc3ccccc3)n2)cc1 | 8.5%
Cc1nc(C)c(-c2csc(Nc3ccc(O)c(C(=O)O)c3)n2)s1 | 13.6%

SMILES | hERG current change (%, negative = inhibition) at 1uM
c1ccc(C(c2nnnn2Cc2ccco2)N2CCN(c3nc4ccccc4s3)CC2)cc1 (stereo not drawn) | 8.1%
Cc1nc2ccccc2c(=O)n1NC(=O)/C=C/c1ccccc1Cl | -51.1%
CCCCN(CC)Cc1c(C)[nH]c2c(ccc3ccccc32)c1=O | -49.6%
CCn1c(C)[n+](CCOCC[n+]2c(C)n(CC)c3cc(Cl)c(Cl)cc32)c2cc(Cl)c(Cl)cc21.[I-] | 8.45%
COc1ccc(CCNC(=O)CN(C2CCCCC2)S(C)(=O)=O)cc1 | 4.21%
O=C1CN(S(=O)(=O)c2cccc(C(=O)O)c2)c2ccccc2N1 | 11.3%
CCn1c(SCC(=O)N/N=C/c2c[nH]c3ccccc23)nnc1-c1ccc(C)cc1 | 9.39%
COc1ccc(-n2cc(CNC3CCC(O)CC3)c(-c3cccc(F)c3)n2)cc1 (stereo not drawn) | 4.86%
c1ccc2c(NC3CCCC3)nnc(NC3CCCC3)c2c1 | -70.4%
Cc1cc(C)c2nc(N3CCC(C(=O)NCc4ccccn4)CC3)sc2c1 | 9.75%
Cl.O=[N+]([O-])c1ccc2ncnc(N3CCN(Cc4ccc5c(c4)OCO5)CC3)c2c1 | 11.4%
CN(C)C=O.Cc1cccc(-n2nnnc2SCC(=O)N(CC(C)C)c2c(N)n(CC(C)C)c(=O)[nH]c2=O)c1 | 4.9%
N#Cc1cccc(NC(=O)COc2ccc(-n3ccnc3)cc2)c1 | -51%
COc1ccccc1NC(CC(=O)c1ccccc1)C(=O)OCC(=O)c1ccc(F)cc1 (stereo not drawn) | -11.1%
Cc1ccc2c(CC(=O)NCC3(N4CCOCC4)CCCCC3)coc2c1C | -5.15%
CCOC(=O)C1(Cc2ccccc2)CCN(Cc2ccc3c(c2)OCCO3)CC1 | -0.488%
O=C(c1cc(-c2ccc(Cl)cc2)n(-c2ccc(Cl)cc2)n1)N1CCOCC1 | -56.8%
N=c1c(C(=O)NC2CCCC2)cc2c(=O)n3ccccc3nc2n1CCCN1CCOCC1 | -63.7%
CC(C)(C)NC(=O)Cn1c(SCC(=O)Nc2nccs2)nc2ccccc21 | 10.4%
O=c1c2c3c(sc2n(CCN2CCOCC2)c(=O)n1Cc1ccco1)CCCCC3 | -9.12%
O=C(O)C(=O)O.OC(COC(c1ccc(F)cc1)c1ccc(F)cc1)CN1CCCC(C(F)(F)F)C1 (stereo not drawn) | 14%
